Assay outcomes from PubChem.
Compounds with a hit are over-represented: about 2.9% of the library has one in this group of screens.
ADAM10 inh: inhibits human ADAM10; inhibition, % at 7 µM; AID 720582; recombinant ADAM10, EDANS/DABCYL FRET peptide cleavage, 3 h; O14672; 370,000 compounds, 0.62% hits;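 active = inhibition above a per-campaign cutoff equal to the mean of compounds falling between control-based bounds plus 3 SD, cut at about 20% in these data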
Target sequence (O14672 214-748 limits assumed): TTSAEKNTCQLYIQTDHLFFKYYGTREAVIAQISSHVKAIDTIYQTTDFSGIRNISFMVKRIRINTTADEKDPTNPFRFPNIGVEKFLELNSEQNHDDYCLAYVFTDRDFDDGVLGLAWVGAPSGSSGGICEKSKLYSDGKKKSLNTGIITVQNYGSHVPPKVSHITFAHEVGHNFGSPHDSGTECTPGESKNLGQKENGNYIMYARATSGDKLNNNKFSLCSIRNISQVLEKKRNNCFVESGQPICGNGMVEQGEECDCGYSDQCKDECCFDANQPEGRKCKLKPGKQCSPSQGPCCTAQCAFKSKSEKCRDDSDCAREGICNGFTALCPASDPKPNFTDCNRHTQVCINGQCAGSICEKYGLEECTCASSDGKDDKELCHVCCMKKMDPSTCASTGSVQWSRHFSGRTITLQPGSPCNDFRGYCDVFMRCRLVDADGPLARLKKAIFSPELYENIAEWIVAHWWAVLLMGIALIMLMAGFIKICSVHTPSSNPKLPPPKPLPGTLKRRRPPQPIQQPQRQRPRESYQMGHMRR
KLK7 zymogen act: activates the human kallikrein-7 zymogen; P49862; purified proKLK7, EDANS-DABCYL substrate fluorescence; 100% is mature enzyme control, 0% vehicle; activation, % at 7 µM; 370,000 compounds, 0.9% hits; AID 652039;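 active = activation above the mean of all tested compounds plus 3 SD, computed per campaign excluding outliers beyond control limits, cut at about 13% in these data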
ADAM17 inh: inhibits human ADAM17. 370,000 compounds, 0.83% hits. inhibition, % at 6.95 µM. recombinant ADAM17, EDANS/DABCYL FRET peptide cleavage. AID 720648. P78536;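 active = inhibition above the mean of compounds lying between control limits plus 3 SD, set per campaign, cut at about 8.5% in these data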
PLC-beta3 inh: PLC-beta3 (human) inhibition, primary screen. Q01970. Purified PLC-beta3, fluorogenic substrate, fluorescence. inhibition, % at 12.2 µM. 370,000 compounds, 0.18% hits. AID 720704; in the data active = inhibition above about 11%
PLC-gamma1 inh: inhibitors of human phospholipase C gamma1 | P19174 | purified PLC-gamma1, fluorogenic substrate, fluorescence | inhibition, % at 12.2 µM | 370,000 compounds, 0.84% hits | AID 720700; in the data active = inhibition above about 9.5%
proKLK7 act conf: proKLK7 activation, confirmation. shares compounds with KLK7 zymogen act. purified proKLK7, EDANS-DABCYL substrate fluorescence; scaled: vehicle 0, mature enzyme 100. activation, % at 7 µM. 3,200 compounds, 68% hits;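 active = activation, as change over the incubation, above the mean of all tested compounds plus 3 SD, cut at about 13% in these data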
EDANS-DABCYL int: optically interferes with EDANS-DABCYL signal, flagging KLK7 hits; activation, % at 7 µM; shares compounds with KLK7 zymogen act; 3,200 compounds, 80% hits; EDANS-DABCYL substrate fluorescence interference, no enzyme, 4 h; solvent 0%, active enzyme control 100%;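 active = activation above the all-compound mean plus 3 SD, ignoring values outside control-based bounds, cut at about 4.8% in these data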;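 note: value is the 4 h activation minus the activation read at time zero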
A number is an active result; n = inactive; x = no result given.

SMILES	ADAM10 inh	KLK7 zymogen act	ADAM17 inh	PLC-beta3 inh	PLC-gamma1 inh	proKLK7 act conf	EDANS-DABCYL int
Cc1cccc(CS(=O)(=O)c2ncc(CO)n2C)c1	n	n	n	n	n	x	x
CN(C)c1ccc(-c2nc3cc(N)ccc3o2)cc1	n	23.4	n	n	n	n	24.1
O=C(c1cc2c(=O)n3ccccc3nc2s1)N1CCN(c2cccc(Cl)c2)CC1	n	n	n	n	n	x	x
CCOC(=O)CNc1c(-c2ccc(F)cc2)nc2cnccn12	n	65.4	n	n	n	63.0	64.6
Cc1ccccc1-n1c(=O)c(C#N)cc2c(=O)n3ccccc3nc21	n	12.9	n	n	n	71.4	72.7
COc1ccc(-n2c(SCC(=O)c3ccc4ccccc4c3)nnc2-c2ccccc2)cc1	n	n	n	n	n	x	x
CN(C(=O)NC(=O)C1=C(N2CCOCC2)/C(=C/c2ccccc2)CC1)S(C)(=O)=O	n	146	n	n	n	342	332
COc1cccc2c1C(=O)O/C2=C/c1ccc2c(c1)OCO2	n	16.0	n	n	n	n	n
C[C@]12c3[nH]c4cc(-c5ccco5)ccc4c3CCN1C(=O)[C@@H](CC(=O)NCc1ccco1)C[C@@H]2C(=O)N1CCOCC1	n	75	n	n	n	81	75
COC(=O)[C@]12C[C@H](CC(=O)NCCCCc3ccccc3)C(=O)N(Cc3ccc(Cl)cc3Cl)C1=C[C@H](C(C)(C)C)O[C@@H]2C	n	n	n	n	n	x	x
Cc1cc(-n2c(=O)c(C#N)cc3c(=O)n4ccccc4nc32)no1	n	21.9	n	n	n	29.5	56.6
COc1cc(C(=O)Nc2cccc(-c3cn4cccnc4n3)c2)cc(OC)c1OC	n	30	n	n	n	n	n
Cc1ccc(-n2nc(C)c3c2NC2=C(C(=O)CC(C)(C)C2)C3c2ccccc2OCC(=O)O)cc1 (stereo not given)	n	44	n	n	n	33	35
CCOC(=O)c1sc(-c2cccs2)nc1C	n	n	n	n	n	x	x
Cc1cccn2c(=O)c3cc(C(=O)NC4CCCCC4C)n(C)c3nc12 (stereo not given)	n	n	n	n	n	x	x
Cc1csc(NC(=O)c2ccc(COc3ccccc3F)o2)n1	n	n	n	n	n	x	x
O=C1OCCN1C(=O)[C@H]1[C@H](c2ccc(Cl)cc2)C(c2ccccc2)=NN1c1ccc(Br)cc1	n	n	n	n	n	x	x
CCCc1cc(=O)oc2c(CN3CCCC3)c(O)ccc12	n	60.3	n	n	n	71.5	69.3
C=CC[C@@H](CC(=O)N[C@@H](CO)Cc1ccccc1)C(=O)N[C@@H](COC(=O)[C@@H](CC=C)CC(=O)OC(C)(C)C)Cc1c[nH]c2ccccc12	n	n	n	n	n	x	x
COc1ccccc1N1C(=O)c2ccccc2NC1c1ccc(O)cc1 (stereo not given)	n	23.3	n	n	n	19.8	25.8
CCOC(=O)C(Cc1cc(C(C)=O)ccc1OC(C)C)C(=O)OCC	n	n	n	n	n	x	x
CCCCOCCCNC(=O)C[C@H]1C[C@@]2(C(=O)OC)C(=C[C@H](C(C)(C)C)O[C@@H]2C)N(Cc2ccc(Cl)cc2Cl)C1=O	n	n	n	n	n	x	x
Cc1cc(C)c2nc3nc(C)c(C)cc3c(N)c2c1	n	50.2	n	n	n	34.3	41.0
CCOC(=O)Nc1ccc2c(c1)N(CCCN(C)C)c1ccccc1CC2	n	n	n	n	n	x	x
O=C(NCCN1CCOCC1)c1ccc2c(c1)N(Cc1ccccc1)CCS2	n	21	n	n	n	n	n
SMILES	ADAM10 inh	KLK7 zymogen act	ADAM17 inh	PLC-beta3 inh	PLC-gamma1 inh	proKLK7 act conf	EDANS-DABCYL int
Cc1ccc(/C=C2/NC(=O)N(Cc3ccccc3)C2=O)s1	n	17	n	n	n	n	n
COc1cc2c(cc1OC)C(Cc1ccc(O)cc1)N(C)CC2 (stereo not given)	n	17.5	n	n	n	68.3	89.8
CN1CCN(C(=O)c2cc3c(ccc4ccccc43)oc2=O)CC1	n	56	n	n	n	22	21
CCC(Oc1ccc2c(c1)C(=O)CC(C)(C)O2)C(=O)NCCN1CCCCCC1 (stereo not given)	n	129	n	n	n	49	44
O=C(c1cc2c(=O)n3ccccc3nc2s1)N1CCOCC1	n	17	n	n	n	68	68
CCC(=O)OCCCN1C(=O)CCC12CCC(C)CC2 (stereo not given)	n	n	n	n	n	x	x
C=CCOc1ccc2c(OC)c3ccoc3nc2c1OC	n	19	n	n	n	n	n
COc1ccc(OC)c(CC(=O)Nc2ccc3c(c2)c(=O)n(C)n3Cc2cccc(C(F)(F)F)c2)c1	n	n	n	n	n	x	x
